Values joined by “and” are separate entries in the source; they are usually repeats but may differ in a detail not shown here. Equal entries are not always repeated. Some structures have more than one record in an assay (separate samples or runs), and their calls can disagree. Active and inactive are the calls of the source. Rule for the calls: active = hit-call score of the fitted dose curve at least 0.9, where 1 is the maximum; inactive = score below 0.9.
Legend:
[1] = read-out: Interleukin-1 alpha (IL1a), IL1A (gene 3552); assay: BSK_KF3CT_IL1a: BioMAP Diversity Plus: KF3CT Assay for Interleukin-1 alpha (IL1a) Biomarker Activity (AID 2283070); settings: primary human keratinocytes with fibroblasts; actives raise or lower the signal
How it was run: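 IL-1a was detected by ELISA 24 h after chemical treatment of a co-culture of human skin keratinocytes and foreskin fibroblasts. Gain or loss of signal was fitted against the DMSO baseline.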

[2] = read-out: Transforming growth factor beta 1 (TGFb1), TGFB1 (gene 7040); assay: BSK_KF3CT_TGFb1: BioMAP Diversity Plus: KF3CT Assay for Transforming growth factor beta 1 (TGFb1) Biomarker Activity (AID 2283072); settings: primary human keratinocytes with fibroblasts; actives raise or lower the signal
How it was run: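 KF3CT co-culture (keratinocytes + fibroblasts), 24 h exposure → TGF-b1 ELISA → bidirectional fit, DMSO = baseline. Parallel SRB total-protein staining (0.1% SRB, 10% TCA fixation, 560 nm) for cytotoxicity.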

[3] = read-out: C-C motif chemokine 2 (Homo sapiens) (UniProt P13500); assay: BSK_KF3CT_MCP1: BioMAP Diversity Plus: KF3CT Assay for Monocyte Chemoattractant Protein 1 (MCP1/CCL2) Biomarker Activity (AID 2283073); settings: primary human keratinocytes with fibroblasts; actives raise or lower the signal
How it was run: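 KF3CT skin co-culture (keratinocytes/foreskin fibroblasts), 24 h post-dose; MCP-1 by ELISA; gain/loss of signal fit bidirectionally vs DMSO baseline.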

[4] = read-out: Matrix Metallopeptidase 9 (MMP9), MMP9 (gene 4318); assay: BSK_KF3CT_MMP9: BioMAP Diversity Plus: KF3CT Assay for Matrix Metallopeptidase 9 (MMP9) Biomarker Activity (AID 2283074); settings: primary human keratinocytes with fibroblasts; actives raise or lower the signal;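 for AC50: MMP9 protein level quantified by ELISA in the co-culture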
How it was run: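 MMP-9 quantified by ELISA after 24 h chemical treatment of primary human skin keratinocyte/fibroblast co-cultures; gain or loss fitted against DMSO, with parallel SRB staining (0.1% SRB, 560 nm) for overt cytotoxicity.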

[5] = read-out: urokinase plasminogen activator (uPA), PLAU (gene 5328); assay: BSK_KF3CT_uPA: BioMAP Diversity Plus: KF3CT Assay for urokinase plasminogen activator (uPA) Biomarker Activity (AID 2283075); settings: primary human keratinocytes with fibroblasts; actives raise or lower the signal
How it was run: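 ELISA read-out of uPA 24 h after dosing human skin keratinocytes co-cultured with foreskin fibroblasts. Signal change fitted both ways relative to DMSO; sulforhodamine B on parallel cultures marks overt cytotoxicity.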

CD40, CD40 (gene 958) [6] = assay: BSK_LPS_CD40: BioMAP Diversity Plus: LPS Assay for CD40 Biomarker Activity (AID 2283076); settings: primary human HUVEC with PBMC; actives raise or lower the signal
How it was run: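 ELISA readout of CD40 in HUVEC/PBMC co-culture (BSK_LPS system), 24 h post-dosing; bidirectional curve fit, DMSO baseline; parallel SRB total-protein staining for cytotoxicity.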

[7] = read-out: E-selectin (Homo sapiens) (UniProt P16581); assay: BSK_LPS_Eselectin: BioMAP Diversity Plus: LPS Assay for Eselectin Biomarker Activity (AID 2283077); settings: primary human HUVEC with PBMC; actives raise or lower the signal
How it was run: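 ELISA readout of E-selectin, 24 h post-dose, HUVEC + PBMC co-culture (LPS system). Gain or loss of signal vs DMSO baseline, bidirectional fit.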

[8] = read-out: Interleukin-8 (IL8), CXCL8 (gene 3576); assay: BSK_LPS_IL8: BioMAP Diversity Plus: LPS Assay for Interleukin-8 (IL8) Biomarker Activity (AID 2283078); settings: primary human HUVEC with PBMC; actives raise or lower the signal
How it was run: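 HUVEC + PBMC co-culture, LPS-activated; test chemicals dosed, IL-8 read by ELISA at 24 h. Bidirectional curve fit vs DMSO baseline (gain or loss of signal).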

[9] = BSK_LPS_SRB: Viability Assessment in the BioMAP Diversity Plus: LPS Assay (AID 2283079); settings: primary human HUVEC with PBMC;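 note: total protein by sulforhodamine B absorbance as a cytotoxicity measure; measured one day after compound addition; fitted in both directions against DMSO so loss or gain of signal counts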
How it was run: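 HUVEC + PBMC co-culture, LPS-stimulated; compound 24 h. 10% TCA fix, 0.1% SRB stain, A560. Bidirectional fit vs DMSO.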

[10] = read-out: Interleukin-1 alpha (IL1a), IL1A (gene 3552); assay: BSK_LPS_IL1a: BioMAP Diversity Plus: LPS Assay for Interleukin-1 alpha (IL1a) Biomarker Activity (AID 2283080); settings: primary human HUVEC with PBMC; actives raise or lower the signal
How it was run: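 HUVEC/PBMC co-culture, LPS system; 24 h after dosing; IL-1a by ELISA; gain or loss of signal fitted bidirectionally vs DMSO baseline.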

[11] = read-out: Monocyte Chemoattractant Protein-1 (MCP1), CCL2 (gene 6347); assay: BSK_LPS_MCP1: BioMAP Diversity Plus: LPS Assay for Monocyte Chemoattractant Protein-1 (MCP1) Biomarker Activity (AID 2283081); settings: primary human HUVEC with PBMC; actives raise or lower the signal;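 for AC50: secreted MCP-1 protein quantified by ELISA in culture supernatant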
How it was run: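 ELISA read-out of MCP-1 after 24 h chemical dosing of a human umbilical vein endothelial cell/peripheral blood mononuclear cell co-culture stimulated with LPS. Gain or loss of signal fitted relative to DMSO controls.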

[12] = BSK_LPS_PGE2: BioMAP Diversity Plus: LPS Assay for Prostaglandin E2 (PGE2) Biomarker Activity (AID 2283082); settings: primary human HUVEC with PBMC; actives raise or lower the signal;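 for AC50: secreted prostaglandin E2 measured by ELISA in LPS-stimulated co-culture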
How it was run: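 Compounds were added to the LPS co-culture of endothelium and PBMC, and PGE2 was measured by ELISA after 24 h. Responses in either direction were fitted with DMSO as baseline.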

[13] = read-out: Macrophage colony-stimulating factor (MCSF), CSF1 (gene 1435); assay: BSK_LPS_MCSF: BioMAP Diversity Plus: LPS Assay for Macrophage colony-stimulating factor (MCSF) Biomarker Activity (AID 2283083); settings: primary human HUVEC with PBMC; actives raise or lower the signal
How it was run: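 HUVEC + PBMC co-culture (human primary), 24 h post-dose; M-CSF by ELISA; gain/loss of signal fitted bidirectionally vs DMSO baseline.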

[14] = read-out: Tissue Factor, F3 (gene 2152); assay: BSK_LPS_TissueFactor: BioMAP Diversity Plus: LPS Assay for Tissue Factor Biomarker Activity (AID 2283084); settings: primary human HUVEC with PBMC; actives raise or lower the signal
How it was run: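 HUVEC/PBMC co-culture, LPS-activated; CD142 ELISA read 24 h post-dose; bidirectional curve fit vs DMSO negative control.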

[15] = read-out: Tumor necrosis factor (Homo sapiens) (UniProt P01375); assay: BSK_LPS_TNFa: BioMAP Diversity Plus: LPS Assay for Tumour Necrosis Factor alpha (TNFa) Biomarker Activity (AID 2283085); settings: primary human HUVEC with PBMC; actives raise or lower the signal;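 for AC50: TNFa protein level quantified by ELISA in the co-culture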
How it was run: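 Cells (umbilical vein endothelium plus peripheral blood mononuclear cells) were dosed with chemical, incubated 24 h, then TNFa was quantified by ELISA; values derive from bidirectional fitting with DMSO as baseline.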

[16] = read-out: Vascular cell adhesion molecule 1 (VCAM1), VCAM1 (gene 7412); assay: BSK_LPS_VCAM1: BioMAP Diversity Plus: LPS Assay for Vascular cell adhesion molecule 1 (VCAM1) Biomarker Activity (AID 2283086); settings: primary human HUVEC with PBMC; actives raise or lower the signal
How it was run: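 Cells are dosed in an LPS-stimulated endothelial/mononuclear co-culture and, after 24 h, VCAM-1 is quantified by ELISA. Activity in either direction is fitted relative to the DMSO negative control.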

CD38, CD38 (gene 952) = assay: BSK_SAg_CD38: BioMAP Diversity Plus: SAg Assay for CD38 Biomarker Activity (AID 2283087); settings: primary human HUVEC with PBMC; actives raise or lower the signal
How it was run: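 CD38 quantified by ELISA (fluorescence) in a superantigen-activated endothelial cell–PBMC co-culture at 24 h post-dose. Activity fitted in both directions relative to DMSO; parallel SRB and Alamar Blue cytotoxicity read-outs.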

CD40, CD40 (gene 958) [17] = assay: BSK_SAg_CD40: BioMAP Diversity Plus: SAg Assay for CD40 Biomarker Activity (AID 2283088); settings: primary human HUVEC with PBMC; actives raise or lower the signal
How it was run: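 HUVEC/PBMC co-culture, 24 h post-dose; CD40 by ELISA, fluorescence intensity; bidirectional fit vs DMSO negative control.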

CD69, CD69 (gene 969) = assay: BSK_SAg_CD69: BioMAP Diversity Plus: SAg Assay for CD69 Biomarker Activity (AID 2283089); settings: primary human HUVEC with PBMC; actives raise or lower the signal
How it was run: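 Primary human vascular co-culture (umbilical vein endothelium with peripheral blood mononuclear cells) exposed to test chemical for 24 h. CD69 levels quantified by fluorescence ELISA; DMSO served as negative control for bidirectional fitting.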

Measured: AC50

Chain of E-selectin (Homo sapiens) (P16581 whole entry, looked up): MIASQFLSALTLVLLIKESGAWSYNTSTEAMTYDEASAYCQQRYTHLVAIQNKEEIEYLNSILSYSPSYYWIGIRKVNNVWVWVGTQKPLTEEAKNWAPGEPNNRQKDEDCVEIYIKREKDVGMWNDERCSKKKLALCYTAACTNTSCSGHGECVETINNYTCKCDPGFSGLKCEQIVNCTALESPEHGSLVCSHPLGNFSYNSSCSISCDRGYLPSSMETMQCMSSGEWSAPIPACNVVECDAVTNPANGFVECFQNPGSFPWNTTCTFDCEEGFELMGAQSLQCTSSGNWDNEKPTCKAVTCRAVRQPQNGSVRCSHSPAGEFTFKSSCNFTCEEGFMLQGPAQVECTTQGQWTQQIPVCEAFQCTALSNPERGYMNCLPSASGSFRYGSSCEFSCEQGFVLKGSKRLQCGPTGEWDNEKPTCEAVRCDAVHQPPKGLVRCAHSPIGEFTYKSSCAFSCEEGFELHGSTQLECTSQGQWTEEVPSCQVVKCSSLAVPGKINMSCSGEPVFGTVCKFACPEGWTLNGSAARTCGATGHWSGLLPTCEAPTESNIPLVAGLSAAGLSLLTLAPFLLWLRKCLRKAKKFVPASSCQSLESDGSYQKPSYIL
Chain of Tumor necrosis factor (Homo sapiens) (P01375 whole entry, looked up): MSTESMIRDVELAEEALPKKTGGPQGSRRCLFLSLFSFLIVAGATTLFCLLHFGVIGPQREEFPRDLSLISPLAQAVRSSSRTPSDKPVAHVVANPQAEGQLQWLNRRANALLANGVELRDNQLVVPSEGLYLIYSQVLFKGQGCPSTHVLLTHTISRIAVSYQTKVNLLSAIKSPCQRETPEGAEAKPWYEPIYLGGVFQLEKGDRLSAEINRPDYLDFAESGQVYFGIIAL

CN(C)C(=O)Cl
not listed: CD69, CD69 (gene 969)
inactive: all other assays above

CCOc1ccc(C(C)(C)COCc2cccc(Oc3ccccc3)c2)cc1
active: [15] 1.15 µM
not listed: [7] | [10]
inactive: all other assays above

C=CC(=O)OCC(F)(F)C(F)F
active: CD40, CD40 (gene 958) [6] 24 µM and 19.9 µM | [8] 49 µM and 30 µM | [10] 40 µM and 35.4 µM | [11] 20.8 µM | [12] 39.4 µM and 31.6 µM | [13] 30 µM | [15] 54.6 µM and 54 µM | [16] 38 µM and 24.3 µM | CD38, CD38 (gene 952) 24.2 µM and 36.9 µM | CD40, CD40 (gene 958) [17] 37.2 µM and 35.3 µM
inactive: [1] | [3] | [4] | [5] | [9] | [11] | [13] | [14]

CC(C)(C)OOC(C)(C)C
not listed: [7]
inactive: all other assays above

O=S(=O)(F)C(F)(F)C(F)(F)C(F)(F)C(F)(F)C(F)(F)C(F)(F)C(F)(F)C(F)(F)F
not listed: [2] | CD69, CD69 (gene 969)
inactive: all other assays above

COC(=O)C(F)(F)C(F)(F)OC(F)(C(F)(F)F)C(F)(F)OC(F)=C(F)F (stereo not given)
active: CD38, CD38 (gene 952) 864 nM
inactive: [1] | [3] | [4] | [5] | CD40, CD40 (gene 958) [6] | [7] | [8] | [9] | [10] | [11] | [12] | [13] | [14] | [15] | [16] | CD38, CD38 (gene 952) | CD40, CD40 (gene 958) [17] | CD69, CD69 (gene 969)

N#Cc1cc([N+](=O)[O-])ccc1N
not listed: [7]
inactive: all other assays above

O=C(O)C1C(C(=O)O)C2(Cl)C(Cl)=C(Cl)C1(Cl)C2(Cl)Cl (stereo not given)
not listed: [7]
inactive: all other assays above

NC(=O)C(F)(F)C(F)(F)F
not listed: [2]
inactive: all other assays above

CCOP(=S)(NC(C)C)Oc1ccccc1C(=O)OC(C)C (stereo not given)
active: [15] 4.8 µM
not listed: [7] | CD69, CD69 (gene 969)
inactive: all other assays above

[N-]=[N+]=[N-]
not listed: [7] | CD69, CD69 (gene 969)
inactive: all other assays above

c1nc[nH]n1
not listed: [7]
inactive: all other assays above

CCCCC(CC)COP(=O)(Oc1ccccc1)Oc1ccccc1 (stereo not given)
active: [1] 5.46 µM | [2] 5.46 µM | [4] 3.71 µM | [5] 4.9 µM | CD40, CD40 (gene 958) [6] 13.5 µM | [8] 20 µM | [9] 20 µM | [10] 20 µM | [11] 7.43 µM | [13] 8.19 µM | [15] 20 µM | [16] 13 µM | CD38, CD38 (gene 952) 20000 nM | CD40, CD40 (gene 958) [17] 20 µM
inactive: [3] | [12] | [14]

COP(=O)(O)OC
not listed: [7]
inactive: all other assays above

Cc1c([N+](=O)[O-])cc2c(c1[N+](=O)[O-])C(C)(C)CC2(C)C
active: [2] 3.06 µM | CD40, CD40 (gene 958) [6] 0.807 µM
not listed: [7] | CD69, CD69 (gene 969)
inactive: all other assays above

Reference: PubChem BioAssay (EPA / NIEHS)
